Data from PubChem BioAssay (NCATS).
Records with an inconclusive call do not appear. Activity calls are given as the source filed them. Calls come from the whole dose curve; as a rule, active = well fitted curve in the direction sought with a large enough effect; inconclusive = small, poorly fitted or top-dose-only effect, or another doubt; inactive = no such curve, though single readings can be large; an effect the other way counts as inactive or inconclusive.

Columns and labels:
[1] = Quantitative High-Throughput drug screen in 47 multiple myeloma cell lines against the NCATS MIPE library collection: FR4_PLB cell viability assay (AID 1918924; note: nearly all actives have a fitted effect of over 35% in size)
How it was run: (§1)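 Steps: seed 500 cells per well; pin-transfer MIPE 4.0 library; incubate 48 h at 37C, 5% CO2, humidified; add CellTiter-Glo, 5 min room temperature; read luminescence.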

[2] = Quantitative High-Throughput drug screen in 47 multiple myeloma cell lines against the NCATS MIPE library collection: Delta47_JCRB cell viability assay (AID 1918925; note: nearly all actives have a fitted effect of over 45% in size)
How it was run: (§2)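 Myeloma cell lines, 500 cells per well, exposed to MIPE 4.0 library compounds for 48 h at 37C, 5% CO2. Viability from ATP by CellTiter-Glo luminescence; normalised to DMSO (100%) and media-only (0%) wells.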

[3] = Quantitative High-Throughput drug screen in 47 multiple myeloma cell lines against the NCATS MIPE library collection: EJM_DSMZ cell viability assay (AID 1918926; note: nearly all actives have a fitted effect of over 30% in size)
How it was run: as §2

[4] = Quantitative High-Throughput drug screen in 47 multiple myeloma cell lines against the NCATS MIPE library collection: AMO1_DSMZ cell viability assay (AID 1918927; note: nearly all actives have a fitted effect of over 30% in size)
How it was run: as §2

[5] = Quantitative High-Throughput drug screen in 47 multiple myeloma cell lines against the NCATS MIPE library collection: ARD_JJKsccE7 cell viability assay (AID 1918929)
How it was run: as §2

[6] = Quantitative High-Throughput drug screen in 47 multiple myeloma cell lines against the NCATS MIPE library collection: KMM1_JCRB cell viability assay (AID 1918960); note: nearly all actives have a fitted effect of over 30% in size
How it was run: (§3)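 CellTiter-Glo luminescence after 48 h exposure gives viability, scaled between DMSO-only (100%) and media-only (0%) controls. Library compounds are pinned onto 500 myeloma cells per well, incubated at 37C with 5% CO2.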

[7] = Quantitative High-Throughput drug screen in 47 multiple myeloma cell lines against the NCATS MIPE library collection: JIM3_ECACC cell viability assay (AID 1918963; note: nearly all actives have a fitted effect of over 35% in size)
How it was run: as §1

[8] = Quantitative High-Throughput drug screen in 47 multiple myeloma cell lines against the NCATS MIPE library collection: JIM1_ECACC cell viability assay (AID 1918964)
How it was run: as §2

[9] = Quantitative High-Throughput drug screen in 47 multiple myeloma cell lines against the NCATS MIPE library collection: INA6_PLB cell viability assay (AID 1918965; note: nearly all actives have a fitted effect of over 55% in size)
How it was run: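 CellTiter-Glo luminescence (ATP) after 48 h compound exposure, 37C/5% CO2; 500 cells/well; MIPE 4.0 approved/investigational drugs pinned in; DMSO = 100%, media only = 0% viability.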

[10] = Quantitative High-Throughput drug screen in 47 multiple myeloma cell lines against the NCATS MIPE library collection: H1112_PLB cell viability assay (AID 1918967; note: nearly all actives have a fitted effect of over 30% in size)
How it was run: as §2

[11] = Quantitative High-Throughput drug screen in 47 multiple myeloma cell lines against the NCATS MIPE library collection: Karpas25_ECACC cell viability assay (AID 1918968; note: nearly all actives have a fitted effect of over 35% in size)
How it was run: as §2

[12] = Quantitative High-Throughput drug screen in 47 multiple myeloma cell lines against the NCATS MIPE library collection: KMS27_JCRB cell viability assay (AID 1918970); note: nearly all actives have a fitted effect of over 30% in size
How it was run: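 CellTiter-Glo luminescence after 48 h drug exposure at 37 °C; 500 cells/well, 1536-well format, pin-tool compound addition; DMSO = 100%, media-only = 0% viability.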

[13] = Quantitative High-Throughput drug screen in 47 multiple myeloma cell lines against the NCATS MIPE library collection: Karpas620_DSMZ cell viability assay (AID 1918959); note: nearly all actives have a fitted effect of over 30% in size
How it was run: as §1

[14] = Quantitative High-Throughput drug screen in 47 multiple myeloma cell lines against the NCATS MIPE library collection: KHM11_PLB cell viability assay (AID 1918962); note: nearly all actives have a fitted effect of over 35% in size
How it was run: as §1

[15] = Quantitative High-Throughput drug screen in 47 multiple myeloma cell lines against the NCATS MIPE library collection: ARP1_JJKsccF8 cell viability assay (AID 1918928; note: nearly all actives have a fitted effect of over 40% in size)
How it was run: as §3

[16] = Quantitative High-Throughput drug screen in 47 multiple myeloma cell lines against the NCATS MIPE library collection: JJN3_DSMZ cell viability assay (AID 1918966; note: nearly all actives have a fitted effect of over 50% in size)
How it was run: as §2

Measured: Potency
Potency is the fitted concentration of half-maximal effect.

O=C(O)c1cn(-c2ccc(F)cc2)c2cc(N3CCNCC3)c(F)cc2c1=O
inactive: [1] | [2] | [3] | [4] | [5] | [6] | [7] | [8] | [9] | [10] | [11] | [12]

COc1cc2c(cc1OC)C1CC(=O)C(CC(C)C)CN1CC2 (stereo unspecified)
inactive: [1] | [2] | [3] | [13] | [6] | [14] | [7] | [8] | [10] | [11]

Nc1ccn([C@@H]2O[C@H](CO)[C@@H](O)C2O)c(=O)n1 (stereo partly specified)
active: [5] 8.33 µM | [8] 4.18 µM | [11] 1.48 µM
inactive: [1] | [2] | [3] | [4] | [13] | [6] | [7] | [12]

CC1Cc2ccccc2N1NC(=O)c1ccc(Cl)c(S(N)(=O)=O)c1 (stereo unspecified)
inactive: [1] | [2] | [3] | [13] | [7] | [9] | [10] | [11] | [12]

CC1(C)C(=O)N(CCN2CCC(C(=O)c3ccc(F)cc3)CC2)c2ccccc21
inactive: [1] | [3]
active: [2] 16.6 µM | [4] 6.62 µM | [5] 9.35 µM | [13] 3.72 µM | [6] 8.33 µM | [14] 2.09 µM | [9] 1.66 µM | [11] 13.2 µM | [12] 13.2 µM

O=C(O)CCNC(=O)c1ccc(N=Nc2ccc(O)c(C(=O)O)c2)cc1
active: [11] 0.0037 µM
inactive: [1] | [2] | [3] | [15] | [13] | [6] | [7] | [9] | [10] | [12]

Cc1cc(O)c2c(c1)C(=O)c1cc(O)cc(O)c1C2=O
active: [1] 0.418 µM | [11] 2.09 µM
inactive: [2] | [4] | [13] | [6] | [7] | [8] | [9] | [10] | [12]

Nc1nc(Cl)nc2c1ncn2[C@H]1C[C@H](O)[C@@H](CO)O1
active: [1] 3.72 µM | [2] 0.235 µM | [4] 0.187 µM | [14] 1.05 µM | [7] 0.526 µM | [8] 2.35 µM | [9] 0.935 µM | [12] 0.296 µM

C[C@H](Cn1cnc2c(N)ncnc21)OCP(=O)(O)O
inactive: [1] | [2] | [3] | [15] | [5] | [13] | [6] | [7] | [8] | [10] | [11] | [12]

CN(C)c1ccc2nc3ccc(=[N+](C)C)cc-3sc2c1
active: [1] 1.87 µM | [2] 6.62 µM | [3] 0.469 µM | [4] 8.33 µM | [13] 3.72 µM | [6] 2.35 µM | [14] 4.18 µM | [7] 2.35 µM | [8] 9.35 µM | [9] 1.48 µM | [16] 0.662 µM | [10] 8.33 µM | [11] 0.662 µM

COC(=O)N[C@H](C(=O)N[C@@H](Cc1ccccc1)[C@@H](O)CN(Cc1ccc(-c2ccccn2)cc1)NC(=O)[C@@H](NC(=O)OC)C(C)(C)C)C(C)(C)C
inactive: [1] | [2] | [3] | [5] | [13] | [6] | [14] | [7] | [9] | [10] | [12]
active: [15] 16.6 µM

Nc1cccc2c1CN(C1CCC(=O)NC1=O)C2=O (stereo unspecified)
inactive: [1] | [2] | [3] | [13] | [6] | [7] | [10] | [12]
active: [16] 1.71 µM | [11] 4.81 µM

C=CCc1cc(OC)c(O)c(C(=O)NCCO)c1
inactive: [1] | [2] | [3] | [4] | [13] | [6] | [14] | [7] | [9] | [10] | [11]

O=C(c1ccccc1)c1ccc2n1CCC2C(=O)O (stereo unspecified)
inactive: [1] | [13] | [6]
active: [2] 9.35 µM | [3] 2.35 µM | [14] 8.33 µM | [7] 16.6 µM | [9] 10.5 µM | [10] 13.2 µM | [11] 2.96 µM

CCCOc1ccc2nc(NC(=O)OC)[nH]c2c1
inactive: [1]
active: [2] 0.0118 µM | [4] 0.001 µM | [5] 0.001 µM | [7] 0.0066 µM | [9] 0.0105 µM | [16] 5.26 µM | [11] 0.105 µM

Cc1nc(-c2ccc(OCC(C)C)c(C#N)c2)sc1C(=O)O
inactive: [1] | [2] | [3] | [4] | [15] | [5] | [6] | [7] | [8] | [10] | [12]

O=C1c2c(O)cc(O)cc2OC(c2ccc(O)c(O)c2)C1O (stereo unspecified)
inactive: [1] | [2] | [3] | [4] | [13] | [6] | [7] | [8] | [9] | [10] | [11]

NS(=O)(=O)c1cc(C(=O)O)c(NCc2ccco2)cc1Cl
inactive: [1] | [2] | [3] | [15] | [13] | [6] | [7] | [8] | [10] | [11]
